Data published in the supplement of paper PMC8728848.
About 410 targets per protein were measured; listed, in parts, are those with the strongest signals and a random draw of the rest.

Assays:
Assay in all cases: glycan array binding signal (z-score within array); higher = stronger binding
Details in all cases: glycan notation: IUPAC condensed, linker removed
[1] = target: Fuc(a1-2)Gal
How it was run: (§1)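 The binding signal is a Z-score computed within each array and averaged over linkers. Arrays of the same protein sequence at different concentrations or buffers were also averaged together. Data originate from 3228 arrays in the Consortium for Functional Glycomics database, kept only where the protein sequence was available.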

[2] = target: Fuc(a1-2)Gal(b1-3)GlcNAc(b1-3)GalNAc
How it was run: as §1

[3] = target: Fuc(a1-2)Gal(b1-4)GlcNAc(b1-3)[Fuc(a1-3)[Gal(b1-4)]GlcNAc(b1-6)]Gal(b1-4)Glc
How it was run: as §1

[4] = target: Fuc(a1-2)[Gal(a1-3)]Gal(b1-4)Glc
How it was run: as §1

[5] = target: Fuc(a1-2)[GalNAc(a1-3)]Gal
How it was run: as §1

[6] = target: Fuc(a1-2)[GalNAc(a1-3)]Gal(b1-3)GlcNAc(b1-2)Man(a1-3)[Fuc(a1-2)[GalNAc(a1-3)]Gal(b1-3)GlcNAc(b1-2)Man(a1-6)]Man(b1-4)GlcNAc(b1-4)[Fuc(a1-6)]GlcNAc
How it was run: as §1

[7] = target: Fuc(a1-2)[GalNAc(a1-3)]Gal(b1-4)GlcNAc(b1-2)Man(a1-3)[Fuc(a1-2)[GalNAc(a1-3)]Gal(b1-4)GlcNAc(b1-2)Man(a1-6)]Man(b1-4)GlcNAc(b1-4)[Fuc(a1-6)]GlcNAc
How it was run: as §1

[8] = target: Fuc(a1-2)[GalNAc(a1-3)]Gal(b1-4)[Fuc(a1-3)]GlcNAc
How it was run: as §1

[9] = target: Fuc(a1-2)[GalNAc(a1-3)]Gal(b1-4)[Fuc(a1-3)]GlcNAc(b1-3)GalNAc
How it was run: as §1

[10] = target: Fuc(a1-3)[GalNAc(b1-4)]GlcNAc
How it was run: as §1

[11] = target: Gal(a1-3)Gal(b1-3)GlcNAc(b1-2)Man
How it was run: as §1

[12] = target: Gal(a1-3)Gal(b1-3)GlcNAc(b1-6)GalNAc
How it was run: as §1

[13] = target: Gal(a1-3)Gal(b1-4)[Fuc(a1-3)]GlcNAc
How it was run: as §1

[14] = target: Gal(a1-3)GalNAc
How it was run: as §1

[15] = target: Gal(a1-3)[Gal(a1-4)]Gal(b1-4)GlcNAc
How it was run: as §1

[16] = target: Gal(a1-4)Gal(b1-4)Glc
How it was run: as §1

[17] = target: Gal(b1-3)GalNAc(a1-3)[Fuc(a1-2)]Gal(b1-4)Glc
How it was run: as §1

[18] = target: Gal(b1-3)GalNAc(b1-4)Gal(b1-4)Glc
How it was run: as §1

[19] = target: Gal(b1-3)GlcNAc(b1-3)Gal(b1-3)GlcNAc
How it was run: as §1

[20] = target: Gal(b1-3)GlcNAc(b1-3)Gal(b1-4)GlcNAc(b1-3)Gal(b1-4)GlcNAc(b1-2)[Gal(b1-3)GlcNAc(b1-3)Gal(b1-4)GlcNAc(b1-3)Gal(b1-4)GlcNAc(b1-6)]Man(a1-6)[Gal(b1-3)GlcNAc(b1-3)Gal(b1-4)GlcNAc(b1-3)Gal(b1-4)GlcNAc(b1-2)Man(a1-3)]Man(b1-4)GlcNAc(b1-4)[Fuc(a1-6)]GlcNAc
How it was run: as §1

[21] = target: Gal(b1-3)GlcNAc(b1-6)Gal(b1-4)GlcNAc
How it was run: as §1

[22] = target: Gal(b1-4)Glc6S
How it was run: as §1

[23] = target: Gal(b1-4)GlcNAc(b1-2)Man(a1-3)[Gal(b1-4)GlcNAc(b1-2)Man(a1-6)][Gal(b1-4)GlcNAc(b1-4)]Man(b1-4)GlcNAc(b1-4)[Fuc(a1-6)]GlcNAc
How it was run: as §1

[24] = target: Gal(b1-4)GlcNAc(b1-6)Gal(b1-4)GlcNAc
How it was run: as §1

[25] = target: Gal3S(b1-4)[Fuc(a1-3)]Glc6S
How it was run: as §1

[26] = target: Gal6P(b1-4)GlcNAc
How it was run: as §1

[27] = target: Gal6S(b1-3)GlcNAc
How it was run: as §1

[28] = target: Gal6S(b1-4)Glc
How it was run: as §1

[29] = target: GalNAc(a1-3)GalNAc
How it was run: as §1

[30] = target: GalNAc(b1-3)Gal(a1-4)Gal(b1-4)GlcNAc
How it was run: as §1

B1: AT3G09350(27) (Arabidopsis thaliana), Q84J81 (protein)
chain: MAKDGPNWDGLLKWSLSHADGTRPTRQLSEEDRKWFMEAMQSQTVDVVKRMKEITLVMQTPEQVLVEHGVTPEDIQDLLDELQEHVESIDMANDLHSIGGLVPLLSFLKNSHANIRAKAADVVSTIVQNNPRSQELVMETNALESLLSNFTSDTDIHARTQALGAISSLIRHNKPGVTAFKLANGYAGLRDALASDSVRFQRKALNLLQYLLQEDDSDRSIATGLGFPRVMMHLASSDDAEIREAALRGLLELSREKNDGSSSIDKSDEKLRQLLEERIKGITLMSQEDLETVKEERQLVDLLWSICYNEPSSLREKGLVVLPGEDALPPDVASKLFEPPLRASAANRNATEKKDEPMKLLGP
- glycan array binding signal (z-score) [1]: -0.113
- glycan array binding signal (z-score) [2]: 0.676
- glycan array binding signal (z-score) [3]: -0.595
- glycan array binding signal (z-score) [4]: 2.16
- glycan array binding signal (z-score) [5]: -0.506
- glycan array binding signal (z-score) [6]: -0.677
- glycan array binding signal (z-score) [7]: 0.007
- glycan array binding signal (z-score) [8]: 0.498
- glycan array binding signal (z-score) [9]: 5.85
- glycan array binding signal (z-score) [10]: 3.56
- glycan array binding signal (z-score) [11]: 0.248
- glycan array binding signal (z-score) [12]: -0.449
- glycan array binding signal (z-score) [13]: -0.122
- glycan array binding signal (z-score) [14]: 2.5
- glycan array binding signal (z-score) [15]: 8.94
- glycan array binding signal (z-score) [16]: 2.11
- glycan array binding signal (z-score) [17]: -0.346
- glycan array binding signal (z-score) [18]: 1.91
- glycan array binding signal (z-score) [19]: -0.089
- glycan array binding signal (z-score) [20]: -0.059
- glycan array binding signal (z-score) [21]: 3.05
- glycan array binding signal (z-score) [22]: 0.57
- glycan array binding signal (z-score) [23]: -0.391
- glycan array binding signal (z-score) [24]: 3.1
- glycan array binding signal (z-score) [25]: -0.174
- glycan array binding signal (z-score) [26]: -0.424
- glycan array binding signal (z-score) [27]: -0.146
- glycan array binding signal (z-score) [28]: -0.106
- glycan array binding signal (z-score) [29]: -0.182
- glycan array binding signal (z-score) [30]: 4.3
